Assay results: paper PMC4336329 (PLoS ONE, 2015)
Out of some 310,000 compounds screened, about 14,000 (4.5%) showed an effect of 50% or more. Effects have a minus sign here. The full list was thinned out, with strong results kept by preference.

Molecular target: human ether-à-go-go-related gene (hERG) potassium channel (human, UniProt Q12809)
Experiment: primary screen, population patch clamp on CHO cells stably expressing hERG; higher = less effect of the substance
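Note: peak tail current of the secondary pulse compared with the same well before compound.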

Chain of human ether-à-go-go-related gene (hERG) potassium channel (Q12809 whole entry, looked up): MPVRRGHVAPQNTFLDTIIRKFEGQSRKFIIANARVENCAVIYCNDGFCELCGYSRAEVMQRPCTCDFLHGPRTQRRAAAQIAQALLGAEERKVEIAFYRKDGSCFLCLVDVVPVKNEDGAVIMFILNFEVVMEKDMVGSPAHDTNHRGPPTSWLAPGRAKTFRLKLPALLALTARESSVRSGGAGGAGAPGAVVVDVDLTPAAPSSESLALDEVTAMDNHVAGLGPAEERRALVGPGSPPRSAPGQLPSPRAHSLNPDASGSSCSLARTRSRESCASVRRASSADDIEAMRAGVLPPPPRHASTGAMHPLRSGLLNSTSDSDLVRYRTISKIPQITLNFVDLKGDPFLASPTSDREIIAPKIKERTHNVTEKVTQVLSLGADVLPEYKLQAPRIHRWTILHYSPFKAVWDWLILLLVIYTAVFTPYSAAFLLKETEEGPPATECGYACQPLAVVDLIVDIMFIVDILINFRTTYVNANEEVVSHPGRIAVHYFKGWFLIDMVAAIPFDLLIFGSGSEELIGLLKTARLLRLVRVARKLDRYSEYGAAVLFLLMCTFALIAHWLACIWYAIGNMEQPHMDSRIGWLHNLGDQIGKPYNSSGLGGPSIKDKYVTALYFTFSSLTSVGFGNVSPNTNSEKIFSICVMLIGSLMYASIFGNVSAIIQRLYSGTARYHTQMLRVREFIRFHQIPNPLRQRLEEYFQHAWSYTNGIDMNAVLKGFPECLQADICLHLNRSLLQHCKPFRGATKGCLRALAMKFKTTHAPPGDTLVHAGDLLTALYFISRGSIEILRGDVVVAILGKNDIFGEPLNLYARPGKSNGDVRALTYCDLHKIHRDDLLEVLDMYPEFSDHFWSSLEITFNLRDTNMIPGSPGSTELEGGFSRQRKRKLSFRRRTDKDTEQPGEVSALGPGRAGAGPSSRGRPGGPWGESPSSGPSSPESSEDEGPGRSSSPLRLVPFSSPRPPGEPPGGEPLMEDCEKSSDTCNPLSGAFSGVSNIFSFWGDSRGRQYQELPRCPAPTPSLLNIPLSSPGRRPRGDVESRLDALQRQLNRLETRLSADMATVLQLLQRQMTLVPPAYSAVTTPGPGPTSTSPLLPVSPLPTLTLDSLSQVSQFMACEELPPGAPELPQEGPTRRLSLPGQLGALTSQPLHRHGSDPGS

Row | Compound | hERG current change (%, negative = inhibition) at 10uM
1 | Cc1ccc(OCCCCNC(C)c2ccccc2)c(C)c1 (stereo not shown) | 2.1%
2 | COc1cc(/C=N/n2c(C)nc3ccccc3c2=O)ccc1O | 4.55%
3 | CC1CN(C(=O)c2cccc(S(=O)(=O)N3CCN(c4ccc(F)cc4)CC3)c2)CC(C)O1 (stereo not shown) | -45.4%
4 | CCN1CCN(C(c2ccccc2)c2nnnn2Cc2ccccc2)CC1.Cl (stereo not shown) | -27.4%
5 | CCCCOP(=O)(c1ccc(N(C)C)cc1)C(O)c1ccc(OC)cc1 (stereo not shown) | -2.61%
6 | CC(C)(C)n1nnnc1SCC(=O)Nc1nn(-c2ccccc2)nc1C(N)=O | 9.33%
7 | CCOc1ccc(N2CC(C(=O)N3CCCCC3)CC2=O)cc1 (stereo not shown) | 18.6%
8 | CCc1ccc2c(c1)C1(SC(NC(C)=O)=NN1C(C)=O)C(=O)N2CC (stereo not shown) | -0.0665%
9 | COc1ccc(CN2CCN(CCc3ccccc3)C(CCO)C2)c(O)c1 (stereo not shown) | -71.7%
10 | CC1(c2ccccc2)NC(=O)N(CC(=O)NNC(=O)c2ccccc2)C1=O (stereo not shown) | 21.3%
11 | COCCNC(=O)C1CC2Cn3c(nc4cc5ccccc5cc43)C2N1C (stereo not shown) | -3.93%
12 | CCc1n[nH]c(=S)n1N=C1CCC(C)CC1 (stereo not shown) | 19.1%
13 | O=[N+]([O-])c1ccc(CSc2nc3ccccc3[nH]2)cc1 | -54.2%
14 | CC(C)CC(NC(=O)CCC(=O)OCC(=O)[C@@]1(O)CCC2[C@@H]3CCC4=CC(=O)C=C[C@]4(C)C3[C@@H](O)C[C@@]21C)C(=O)O (stereo partly shown) | 0.23%
15 | CCn1c(-c2cc(-c3cc(OC)ccc3OC)nc3ccccc23)n[nH]c1=S | -10.3%
16 | CCc1c(C)nc2ncnn2c1N1CCC(C(=O)Nc2ccc(C)cc2)CC1 | -55.9%
17 | CS(=O)(=O)N(CCc1ccccc1)CC(=O)NCc1ccco1 | -3.21%
18 | Cc1ccc2nc(Br)c3c(c2c1)OC(CBr)C3 (stereo not shown) | -33.6%
19 | CN(CC1CCCN(CCc2ccccc2F)C1)C(=O)c1ccoc1 (stereo not shown) | -66.7%
20 | Cc1nn(C)c(Cl)c1CN1CCCC(C(=O)Nc2cccc(-n3cccn3)c2)C1 (stereo not shown) | -50.2%
21 | O=C(Nc1ccc(Br)cc1)C1C2C=CC3(O2)C1C(=O)N(CCN1CCCCC1)C3C(=O)NC1CCCCC1 (stereo not shown) | -59.8%
22 | CCOc1ccc(N2CC(C(=O)NCCN3C(=O)S/C(=C\c4cccnc4)C3=O)CC2=O)cc1 (stereo not shown) | -0.149%
23 | Cn1nc(-c2ccccc2)c2nc3ccccc3nc21 | -5.31%
24 | Cc1ccc(S(=O)(=O)CCC(=O)OC(C)C(=O)NC2CCCCC2C)cc1 (stereo not shown) | -1.21%
25 | COc1cccc(NC(=O)CSc2nc(C3CC3)nc3ccccc23)c1 | 4.75%
